Screening results deposited in PubChem by several laboratories.
sEH activator = soluble epoxide hydrolase (human) activation | purified human sEH enzymatic activity, activator screen | activation, % at 2 µM | hit rate 0.04% among 91,000 | AID 717; in the data active = activation above about 37%
CYP2C19 act = activators of human cytochrome P450 2C19 | P33261 | recombinant CYP2C19, luciferin-H EGE luminescence; active compounds read high; 0 = fully inhibited enzyme, 1 = untreated enzyme | activation factor at 5 µM | 96,000 tested, under 10 active | AID 1025;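 active = activation factor of at least 2 at 5 µM in the primary screen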
Target sequence (P33261 whole entry, looked up): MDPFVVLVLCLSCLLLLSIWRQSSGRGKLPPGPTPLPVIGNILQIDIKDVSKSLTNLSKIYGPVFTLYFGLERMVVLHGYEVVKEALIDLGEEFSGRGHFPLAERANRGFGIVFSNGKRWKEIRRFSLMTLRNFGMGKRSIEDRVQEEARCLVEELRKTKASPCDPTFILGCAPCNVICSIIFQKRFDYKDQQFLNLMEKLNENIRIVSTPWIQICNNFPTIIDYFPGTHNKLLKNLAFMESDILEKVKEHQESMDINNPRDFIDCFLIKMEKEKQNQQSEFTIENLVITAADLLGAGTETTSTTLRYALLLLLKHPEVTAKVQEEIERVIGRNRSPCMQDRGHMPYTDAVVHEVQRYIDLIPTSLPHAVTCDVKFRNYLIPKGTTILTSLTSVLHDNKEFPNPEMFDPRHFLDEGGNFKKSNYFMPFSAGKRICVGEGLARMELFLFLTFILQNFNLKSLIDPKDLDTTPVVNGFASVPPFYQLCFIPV
CYP2C19 inh = blocks human cytochrome P450 2C19 | P33261 | CYP2C19 Supersomes, luciferin-H EGE luminescence, 30 min | inhibition, % at 5 µM | hit rate 21% among 96,000 | AID 778;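 active = CYP2C19 inhibition above a set limit at 5 µM in the primary screen, cut at about 50% in these data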
CYP2C9 activ = increases human cytochrome P450 2C9 activity; hit rate 1.4% among 96,000; recombinant CYP2C9, luciferin-H conversion, luminescence; active compounds read high; factor 1 = untreated enzyme, 0 = blocked; P11712; activation factor at 5 µM;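 active = activation factor of 2 or more for CYP2C9 at a 5 µM dose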
CYP2C9 inh = inhibitors of human CYP2C9 | CYP2C9 Supersomes, luciferin-H conversion, luminescence | inhibition, % at 5 µM | hit rate 20% among 96,000;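 active = blocking of liver enzyme CYP2C9 beyond about 50% at 5 µM, limit read from the data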
sEH inhibitor = soluble epoxide hydrolase (human) inhibition; P34913; recombinant human sEH enzymatic activity assay; inhibition, % at 2 µM; hit rate 0.34% among 91,000; in the data active = inhibition above about 80%
Numbers stand for hits; i = inactive; nt = not tested or not shown. Hits are enriched below; roughly 27% of the tested compounds scored in any of these assays.

SMILES	sEH activator	CYP2C19 act	CYP2C19 inh	CYP2C9 activ	CYP2C9 inh	sEH inhibitor
CCOC(=O)c1cnn(-c2cc(Oc3cccc(C)c3)ncn2)c1N	i	i	i	i	i	i
Cc1ccc(OCCN2C(=O)OC(C)(C)C2(C)O)cc1 (stereo unspecified)	i	i	i	i	i	i
Nc1nc(CSc2nnnn2-c2ccc(Cl)cc2)nc(N2CCOCC2)n1	i	i	i	i	i	i
CCOC(=O)C1CCCN(c2c(Nc3ccc(OCC)cc3)c(=O)c2=O)C1 (stereo unspecified)	i	i	i	i	i	i
Cc1onc(-c2ccccc2)c1C(=O)Nc1nc(-c2ccc(F)c(F)c2)cs1	i	i	79	i	68	i
O=C(OCC(=O)c1cccs1)c1ccccc1	nt	i	i	i	i	nt
CCOCCCNC(=O)C(Cc1ccccc1)NC(=O)c1ccco1 (stereo unspecified)	i	i	i	i	i	i
O=C(NCc1cccnc1)C1CCCCN1S(=O)(=O)c1ccc(F)cc1 (stereo unspecified)	i	i	80	i	i	i
CC(C)(C)c1ccc(-c2nc(-c3ccncc3)no2)cc1	i	nt	nt	nt	nt	i
CCOC(=O)C1CCCN(C(=O)c2cc(Nc3ccc(OC)c(OC)c3)nc3ccccc23)C1 (stereo unspecified)	i	i	i	i	75	i
O=C(CCCN1C(=O)C2CCCCN2C1=O)N1CCN(c2ccc([N+](=O)[O-])cc2)CC1 (stereo unspecified)	i	i	i	i	i	i
COc1cc(CC(=O)NCc2ccc3c(c2)OCO3)cc(OC)c1OC	i	i	74.3	i	i	i
CCn1c2ccccc2c2nnc(SCC(=O)NCCOC)nc21	i	i	55	i	i	i
CCOC(=O)CSC1=C(C#N)C(=O)NC2(CCCCC2)S1	i	i	i	i	60.7	i
O=C1Nc2ccccc2OC1CC(=O)N1CCN(c2cccc(C(F)(F)F)c2)CC1 (stereo unspecified)	i	i	i	i	72	i
NC(=O)c1cccc(S(=O)(=O)N2CC(c3ccccc3)CC2=O)c1 (stereo unspecified)	i	i	56	2.2	i	i
Cc1c(C#N)c2ccccc2n1CC(=O)NCCc1c[nH]c2ccccc12	i	i	i	i	i	i
CC(C)(C)NC(=O)COC(=O)c1cc(S(=O)(=O)N2CCCCC2)ccc1N1CCOCC1	i	i	66	i	82	i
Cc1ccc(CN(C(=O)c2cc3ccccc3oc2=O)C2CCS(=O)(=O)C2)cc1 (stereo unspecified)	i	i	i	i	i	i
CSc1nsc(SCC(=O)NC2CCCCC2)n1	i	i	95.9	i	i	i
COc1ccc(OC)c2[nH]c(=O)c(CCNS(=O)(=O)c3ccc(C)cc3)cc12	i	i	i	i	68	i
CC(C)OCCCNC(=O)Cn1nc(-c2ccccc2)ccc1=O	nt	i	i	i	i	nt
CCc1ccc(S(=O)(=O)N2CC(=O)Nc3ccccc32)cc1	i	i	74	i	i	i
O=C(O)Cn1cnc2ccccc2c1=O	i	i	i	i	i	i
Nc1nonc1-c1noc(CCCCCN2C(=O)c3ccccc3C2=O)n1	i	i	i	i	i	i
SMILES	sEH activator	CYP2C19 act	CYP2C19 inh	CYP2C9 activ	CYP2C9 inh	sEH inhibitor
Cc1ccccc1-c1nc(CS(=O)(=O)CC(=O)NCCCN2C(C)CCCC2C)c(C)o1 (stereo unspecified)	nt	i	i	i	i	nt
CCOC(=O)c1c(C)c(C(=O)Nc2ccccc2)c(C)n1CC	i	i	i	i	i	i
COc1ccc(N2CCN(C(=N)/C(C(C)=O)=C(\C)O)CC2)cc1	i	i	i	i	i	i
CC(=O)c1c(C)n(CCO)c2ccc(O)cc12	i	i	i	i	i	i
CCCOc1ccc(C(=O)CCNc2ccc(C)c(Cl)c2)cc1	i	i	60.4	i	i	i
Cc1ccc(CNC(=O)c2cc3c(=O)n4ccccc4nc3n(Cc3ccco3)c2=N)cc1	nt	i	i	i	55.5	nt
O=C(CS(=O)(=O)c1c[nH]c2ccccc12)Nc1ccc2c(c1)OCCO2	i	i	68	i	i	i
COc1ccc(OC)c(NC2c3ncccc3C(=O)N2Cc2ccco2)c1 (stereo unspecified)	i	i	i	i	i	i
Nc1ccc(-n2nncc2-c2ccc(Cl)cc2)cc1	i	i	64.5	i	57.4	i
O=C(Oc1ccc2c(=O)c(Cl)coc2c1)c1ccncc1	i	i	75	i	77	i
O=C1CC(N2CCOCC2)C(=O)N1Cc1ccc(N2CCCC2=O)cc1 (stereo unspecified)	i	i	i	i	i	i
Cc1cccc2sc(NC(=O)CSc3nc4ccccc4o3)nc12	i	i	i	i	i	i
Cc1nn(C)c(Oc2cccc(Cl)c2)c1C(=O)O	i	i	i	i	i	i
Cc1ccc(NS(=O)(=O)c2ccc(OCC(=O)Nc3cccc([N+](=O)[O-])c3)c(C)c2)cc1	i	i	52.3	i	88.9	i
CCOC(=O)c1sc2nc(N3CCCC3)c3c(c2c1N)CC(C)(C)OC3	i	i	i	i	i	i
COc1ccc(-c2noc(CCCC(=O)NCc3ccco3)n2)cc1OC	nt	i	i	i	i	nt
O=S(=O)(c1ccc(Cl)cc1)n1ccc(-c2cccc(OCc3c(F)cccc3Cl)c2)n1	i	i	i	i	60	i
Cc1noc(C)c1Cc1ccc(O)cc1	i	i	i	i	i	i
O=C(NC1CCCCC1)c1ccc(S(=O)(=O)NCc2ccco2)cc1	i	i	i	i	i	i
COc1ccc(C2(CNC(=O)CCC(=O)O)CCCC2)cc1	i	i	i	i	i	i
[O-][n+]1onc2c1CCC1N(O)C(c3ccccc3)CC21O (stereo unspecified)	i	i	i	i	i	i
O=C(OCn1nnc2ccccc2c1=O)c1ccc2c(=O)n3c(nc2c1)CCC3	i	i	i	i	i	i
COC(=O)CN(c1ccc(OC)cc1)S(=O)(=O)c1ccc(OC)c(OC)c1	i	i	94	i	i	i
O=C(CCCCCn1c(=S)[nH]c2cc3c(cc2c1=O)OCO3)N1CCN(C(=O)c2ccco2)CC1	i	i	i	i	64.5	i
COc1ccc(C(=O)Nc2ccc3c4c(cccc24)CC3)cc1	i	i	i	2.2	i	i
SMILES	sEH activator	CYP2C19 act	CYP2C19 inh	CYP2C9 activ	CYP2C9 inh	sEH inhibitor
CC(=O)N1CCN(c2nc(C)nc3sc4c(c23)CCC(C)C4)CC1 (stereo unspecified)	i	i	83	i	86	i
CC1(C(=O)NCc2ccccc2)Oc2ccccc2NC1=O (stereo unspecified)	i	i	77	i	76	i
CCc1nnc(NS(=O)(=O)c2ccc(NC(=S)NC(=O)/C=C/c3ccc(C(C)C)cc3)cc2)s1	i	i	i	i	77	i
CCCC(c1nnnn1Cc1ccco1)N1CCC(C(N)=O)CC1 (stereo unspecified)	i	i	i	i	i	i
CN(C)c1ccc(/C(=N\O)c2ccccc2)cc1	i	i	72.8	i	i	i
CCOC(=O)CSc1nc2ccccc2n1CC(=O)N1CCN(c2ccccc2)CC1	i	i	i	i	i	i
Cc1cc(C(=O)Nc2sc3c(c2C#N)CCCCC3)cs1	i	i	i	i	i	i
